Screen size: about 3,300 compounds; about 95 (3%) showed an effect of 50% or more. This excerpt belongs to a sample that is enriched for strong results.

The assay deals with HCoV-229E. The arrangement: species or system Huh-7; HTS, protection from HCoV-229E induced cell death, luminescent cell viability (CellCounting-Lite 2.0), inhibition rate. The note with it: 24 h post infection, 1 h compound pre-incubation; 10 µM; inhibitor.
On to `C=C(CC[C@@H](C(=O)O)[C@H]1[C@H](O)C[C@@]2(C)C3=CC[C@H]4C(C)(C)[C@@H](O)CC[C@]4(C)C3=CC[C@]12C)C(C)C` [Dehydrotumulosic acid], for which the “229E Inhibition rate” value worked out at 8.5%.

As for `C/C(=C\CC[C@@H](C)[C@H]1CC[C@@]2(C)C3=CC[C@H]4C(C)(C)[C@@H](O)CC[C@]4(C)C3=CC[C@]12C)CO` [Ganoderol B], the “229E Inhibition rate” value came out at 7.7%.

Consider `CC1(C)O[C@H]2CC(=O)OC[C@]23[C@H]2CC[C@@]4(C)[C@H](c5ccoc5)OC(=O)[C@H]5O[C@]54[C@]2(C)[C@@H](O)C(=O)[C@@H]13` [Rutaevin], for which the “229E Inhibition rate” value turned out to be 0%.

`COc1ccc(OC)cc1` [1,4-Dimethoxybenzene]: the “229E Inhibition rate” value was found to be 21%.

For the compound `COc1cc(O)cc(OC)c1` [3,5-Dimethoxyphenol], the “229E Inhibition rate” value stood at 32.7%.

Consider `COc1cc(OC)cc(OC)c1` [1,3,5-Trimethoxybenzene], for which the “229E Inhibition rate” value is 55.2%.

For `O=C1N[C@@H](Cc2ccccc2)C(=O)N2CCC[C@@H]12` [Cyclo(L-Phe-L-Pro)], the “229E Inhibition rate” value is 11.1%.

For the compound `CCCCCCCCCCCCCCCc1cc(O)cc(O)c1` [5-Pentadecylresorcinol], the “229E Inhibition rate” value stood at 51.7%.

Regarding `CCCCCCCCCCCC1=C(O)C(=O)C=C(O)C1=O` [Embelin], the “229E Inhibition rate” value amounted to 12.3%.

With `Oc1ccc(CCc2cc(O)cc(O)c2)cc1` [Dihydroresveratrol], the “229E Inhibition rate” value is on record as 10.7%.

Take `O=c1c(O)c(-c2ccc(O)cc2)oc2c(O)c(O)cc(O)c12` [Herbacetin]: the “229E Inhibition rate” value was determined as 0%.

Consider `O=C1CCC[C@@H]2[C@H]3CCCN4CCC[C@@H](CN12)[C@H]34` [Allomatrine], for which the “229E Inhibition rate” value is listed as 8.4%.

For the compound `COC[C@@H]1Cc2cc(OC)c3c(c2[C@H](c2ccc(OC)c(OC)c2)[C@H]1COC)OCO3` [Hypophyllanthin], the “229E Inhibition rate” value was 24.8%.

As to `C=C1C(=O)O[C@H]2C[C@@H](C)[C@@H]3[C@@H](OC(C)=O)C[C@H](O)[C@@]3(C)[C@@H](OC(C)=O)[C@H]12` [Britannin], the “229E Inhibition rate” value is on record as 3%.

Consider `C=C1C(=O)O[C@H]2C[C@@H](C)[C@@H]3CCC(=O)[C@@]3(C)[C@@H](OC(C)=O)[C@H]12` [Ergolide], for which the “229E Inhibition rate” value is reported as 57.9%.

Turning to `C=C1C(=O)O[C@H]2C[C@@H](C)[C@@H]3C=CC(=O)[C@@]3(C)[C@@H](OC(C)=O)[C@H]12` [Bigelovin], the “229E Inhibition rate” value is reported as 4.5%.

Regarding `CC1(C)O[C@H]2CC(=O)OC[C@@]23[C@H]1CC(=O)[C@@]1(C)C2=CC(=O)O[C@@H](c4ccoc4)[C@]2(C)CC[C@@H]13` [Deoxylimonin], the “229E Inhibition rate” value is given as 9.8%.

As to `CC(=O)O[C@@]12CO[C@@H]1C[C@@H](O)[C@@]1(C)C(=O)[C@H](O)C3=C(C)[C@@H](OC(=O)[C@H](O)[C@@H](NC(=O)c4ccccc4)c4ccccc4)C[C@@](O)([C@@H](OC(=O)c4ccccc4)[C@H]21)C3(C)C` [7-Epi 10-desacetyl paclitaxel], the “229E Inhibition rate” value amounted to 21.4%.

For the origin of these results see article PMC12431657, “Discovery and mechanistic insights of dibenzoylmethane as a broad spectrum inhibitor of coronavirus” (PLOS Pathogens, 2025).
